This note sets out measurements from PubChem BioAssay AID1209 (Sanford-Burnham Center for Chemical Genomics, 2008).

The whole screen tested about 190,000 compounds, of which about 810 (0.43%) were called active. The sample holds actives, similar compounds and a random draw of the others, so the mix is not that of the screen. Unmarked numbers belong to inactive results. No stated cut-off is given here; in the data, active means inhibition above about 50%; inactive means the rest.

Mannose-6-phosphate isomerase (Homo sapiens), sequence (P34949 whole entry, looked up): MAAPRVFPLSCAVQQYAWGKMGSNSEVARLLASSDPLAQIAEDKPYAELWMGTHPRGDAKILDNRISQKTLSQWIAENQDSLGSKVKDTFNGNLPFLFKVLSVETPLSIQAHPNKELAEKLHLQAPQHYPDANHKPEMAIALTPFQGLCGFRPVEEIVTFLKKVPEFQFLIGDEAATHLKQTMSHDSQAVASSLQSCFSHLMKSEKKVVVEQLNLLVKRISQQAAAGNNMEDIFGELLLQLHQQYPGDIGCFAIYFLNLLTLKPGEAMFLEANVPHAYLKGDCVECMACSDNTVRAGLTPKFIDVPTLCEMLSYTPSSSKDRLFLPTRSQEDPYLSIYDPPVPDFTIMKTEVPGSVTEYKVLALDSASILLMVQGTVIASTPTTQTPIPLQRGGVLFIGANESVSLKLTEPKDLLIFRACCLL

This test has as its target Mannose-6-phosphate isomerase (Homo sapiens) (UniProt P34949). In words: MPI enzyme activity inhibition – biochemical, fluorescence intensity, coupled assay, primary screen (AID 1209).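 Further: plate controls were DMSO vehicle for no effect and wells lacking substrate for full effect.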 The settings on record: purified PMI enzyme, at 20 µM, active compounds read high.
As for `Clc1ccc(-c2nn3c(-c4ccccn4)nnc3s2)c(Cl)c1`, the inhibition (in general, the relative decrease from the control value, in per cent) is -4.5%.

Consider `Cc1nn(C)c(C)c1CS(=O)(=O)c1ccccc1`, for which the inhibition was -8.9%.

For `Cc1ccc(Cl)cc1NC(=O)N[C@@H](C)C(=O)O`, the inhibition is -0.2%.

Turning to `C/C(=N\NC(=O)c1ccccc1)c1ccc(C)c([N+](=O)[O-])c1`, the inhibition is 12.4%.

For the compound `CN(C)CCCN(C(=O)COc1ccc(Cl)cc1)c1nc2ccc(F)cc2s1`, the inhibition is -8%.

`CCOc1cccc2cc(C(C)=O)oc12`: the inhibition is -14.2%.

`COc1ccc(S(=O)(=O)NC(CC(=O)NCCc2ccc(OC)c(OC)c2)C(C)C)cc1` (stereo not drawn): the inhibition was -5%.

Consider `N#Cc1cc(N)ccc1Sc1ccccc1`, for which the inhibition was 4.7%.

For the compound `CSCC[C@H](NC(=O)c1cc([N+](=O)[O-])ccc1Cl)c1nc2ccccc2[nH]1`, the inhibition is 16.7%.

As for `Cc1cc(NC(=O)NC2(C(F)(F)F)Oc3ccc(Cl)cc3O2)no1` (stereo not drawn), the inhibition was 52% (active).

As to `Cc1ccc(C)c(C(C)NC(=O)c2ccccc2Br)c1` (stereo not drawn), the inhibition was -5.5%.

Consider `CCOc1ccc(NC(=S)Nc2cc(-c3ccccc3)[nH]n2)cc1`, for which the inhibition is 35.1%.

Take `O=C(/C=C/c1ccc(O)c(O)c1)c1ccc(S(=O)(=O)N2CCCCCC2)cc1`: the inhibition was 66% (active).

Consider `COC(=O)c1ccc2c(c1)C(C)(C)C(/C=C/c1ccc(O)cc1)=[N+]2C`, for which the inhibition was 72% (active).

In the case of `COc1ccc(CC(=O)NCc2ccc3c(c2)cc(C)n3C)cc1OC`, the inhibition was 6.1%.

In the case of `O=C(CCc1ccccc1)Nc1cc(NC(=O)CCc2ccccc2)cc(C(=O)O)c1`, the inhibition was 63.6% (active).

Turning to `CCc1c(C(C)S(=O)(=O)c2ccccc2)[nH]c(=O)n1CC` (stereo not drawn), the inhibition was -38%.

For the compound `COC(=O)C1CCN(C(=O)c2ccc(SC)cc2OC)CC1`, the inhibition was 6.4%.

Consider `O=C(CCc1ccccc1)Nc1ccc(N2CCOCC2)c(Cl)c1`, for which the inhibition is 11.3%.

For the compound `O=c1[nH]c(-c2ccccn2)nc2ccccc12`, the inhibition is 19.5%.

Regarding `O=C(NCc1cccnc1)NC1(C(F)(F)F)Oc2ccc(Cl)cc2O1` (stereo not drawn), the inhibition is 22.4%.

With `CC1CCN(C(=O)CSc2nnc(CSc3ncccn3)n2C)CC1`, the inhibition is -8.9%.

Regarding `O=C(COC(=O)/C=C/c1ccc(S(=O)(=O)N2CCOCC2)cc1)NCc1ccc(F)cc1`, the inhibition was 9.2%.

Turning to `O=[N+]([O-])c1ccccc1-c1ccc(/C=N/n2cnnc2)o1`, the inhibition was 20.4%.

With `CCCCc1nc(Cl)c(C#N)c2c1CSC(C)(C)C2`, the inhibition is 13.1%.

On to `Oc1ccc(C=Nc2cccc3ncccc23)c(O)c1`, for which the inhibition is 46.8%.

Consider `CCOc1ccc(Br)cc1S(=O)(=O)Nc1ccc(N2CCOCC2)cc1`, for which the inhibition was 12%.

For `O=C(Nn1cnc2ccccc2c1=O)c1cccc(Cl)c1`, the inhibition is 3%.

`Oc1c(C(Nc2ccccn2)c2ccccn2)ccc2cccnc12` (stereo not drawn): the inhibition was 6.9%.

As to `CC1CCCC(C(=O)O)N1C(=O)CCSSCCC(=O)N1C(C)CCCC1C(=O)O` (stereo not drawn), the inhibition was -1.2%.

Take `COCCN1C(=O)Cc2c1nc(N)c1c(N)nc(N3CCN(c4ccc(F)cc4)CC3)c(C#N)c21`: the inhibition is 40.2%.

As for `C[n+]1ccccc1C1CCCC/C1=N\Nc1ccc([N+](=O)[O-])cc1[N+](=O)[O-]` (stereo not drawn), the inhibition is -5.6%.

As for `CC1(C)CC2(CC(c3ccccc3F)c3cc(Cl)c(O)cc3O2)NC(=S)N1` (stereo not drawn), the inhibition was -8.2%.

With `O=C(Nc1nc(-c2ccc(Oc3ccccc3)cc2)cs1)C1=COCCO1`, the inhibition was 19.1%.

Consider `CC(=O)Nc1ccc(S(=O)(=O)Nc2ccc(C)c([N+](=O)[O-])c2)cc1`, for which the inhibition was 114% (active).

With `CCCCCN(C(=O)NC(=O)Nc1nncs1)S(C)(=O)=O`, the inhibition was -0.4%.

Regarding `Cc1ccc(C(=O)CSc2nc3cc(S(=O)(=O)N4CCOCC4)ccc3o2)cc1`, the inhibition is 25.2%.

For the compound `NS(=O)(=O)c1ccc(CNC(=S)Nc2ccc(F)c(Cl)c2)cc1`, the inhibition was 17.2%.

On to `Cc1ccc(O)c(C=Nc2ccc3[nH]ncc3c2)c1`, for which the inhibition was 51.9% (active).

Take `CSc1cccc(NC(=O)/C=C/c2ccccc2)c1`: the inhibition was 10.8%.

Turning to `Cc1cn(C2OC(COC(=O)c3ccccc3)C(OC(=O)c3ccccc3)C2OC(=O)c2ccccc2)c(=O)[nH]c1=O` (stereo not drawn), the inhibition was 3.7%.

Turning to `Nn1c(COc2ccc(Cl)cc2)nc2ccccc2c1=O`, the inhibition was -0.6%.

`CCn1nc(CC(=O)Nc2nnc(CC(=O)N3CCOCC3)s2)c2ccccc2c1=O`: the inhibition was 5.5%.

For `Oc1ccc(CNc2ccc(F)cc2)c2cccnc12`, the inhibition was 36.2%.

In the case of `COc1ccc(OC)c(-n2nnnc2SCC(=O)Nc2ccc3c(c2)OCCO3)c1`, the inhibition is 14.4%.

`Cc1ccc(NCC(=O)c2ccc([N+](=O)[O-])cc2)cc1`: the inhibition was -45.3%.

`COc1ccc(F)cc1C(=O)C1CCCN(C(=O)C2=C(C)OCCO2)C1` (stereo not drawn): the inhibition was 5.1%.

With `CN(Cc1cccnc1)Cc1cn(C)nc1-c1ccc(Oc2ccccc2)cc1`, the inhibition is 50.7% (active).

For `Cc1nn(Cc2ccc(Cl)cc2)c(C)c1NC(=O)c1noc2c1CCCCC2`, the inhibition was 15.5%.

Take `Cc1cccc(Oc2c([N+](=O)[O-])c(=O)n(C)c3ccccc23)c1`: the inhibition was 76% (active).

For the compound `CCN(CC)c1ccc(C=Nc2ccc(C)cc2C)c(O)c1`, the inhibition is -0.7%.

`COc1ccccc1N1CSC2=C(C#N)C(c3ccc(SC)cc3)CC(=O)N2C1` (stereo not drawn): the inhibition is -29.2%.

On to `CC(C)(C)N=C1C([N+](=O)[O-])=CC=C2C1=NC1(CCCCC1)N2O`, for which the inhibition was 76.2% (active).

For `O=C1CCCN1c1nccs1`, the inhibition was -4.2%.

Regarding `CCC[n+]1c(C)sc2c(OC)ccc(OC)c21`, the inhibition is 3.5%.

Regarding `O=C1c2ccccc2C(=O)c2c1oc(C(F)(F)F)c2C(=O)c1ccccc1`, the inhibition is -31.5%.

In the case of `CCC(=O)Nc1cccc(-n2nnnc2SCC(=O)N2CCCCC2)c1`, the inhibition was -4.2%.

`Cc1nnc(N/N=C\c2ccc(-c3ccccc3[N+](=O)[O-])o2)n1N`: the inhibition was 57.8% (active).

On to `CC(C(=O)Nc1nc2ccccc2s1)n1cc([N+](=O)[O-])cn1` (stereo not drawn), for which the inhibition is 11.5%.

For the compound `Oc1ccc(/C=N/n2c(-c3ccco3)csc2=Nc2cccnc2)c(O)c1`, the inhibition is -1.6%.

As for `CCCNC(=O)COC(=O)c1ccccc1OCC(=O)Nc1ccc(Br)cc1`, the inhibition is -10.2%.

Regarding `O=c1[nH]c(-c2ccc(F)cc2)nc2c1sc(=S)n2-c1ccccc1`, the inhibition is -0.9%.

Take `COc1cc(C2NC(=O)NC(C)=C2C(=O)OC(C)C)ccc1OC(=O)c1ccco1` (stereo not drawn): the inhibition was 1%.

As for `COC(=O)[C@@H](NC(=O)N(C1CCCCC1)C1CCCCC1)C(C)C`, the inhibition was -2.2%.

Regarding `COc1cccc(NC(=S)/C(=C(\[O-])c2ccc([N+](=O)[O-])cc2)[n+]2ccccc2)c1`, the inhibition is -1.1%.

For the compound `O=C(CSc1ncnc2ccccc12)c1ccc2c(c1)OCCO2`, the inhibition is 9.1%.

With `O=c1cc(-c2ccc(O)c(O)c2)oc2c(C3O[C@H](CO)[C@@H](O)[C@H](O)[C@H]3O)c(O)cc(O)c12` (stereo partly drawn), the inhibition is 51.9% (active).

As for `COc1ccc(NC(=O)CCCn2c(=O)c3sccc3n(Cc3ccccc3C)c2=O)cc1`, the inhibition was 6.6%.
